# Screening results (PubChem BioAssay)
# tim10-1 inh – tim10-1 yeast growth inhibition; S. cerevisiae tim10-1 ts strain growth, BacTiter-Glo, 24 h; inhibition, % at 20 µM; actives 2.2% (n = 330,000);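 active = inhibition of at least 40%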;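 also: mutant grown at 25 °C; 0% = DMSO wells with yeast and 100% = wells holding no yeast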
# TIM10 inh – growth inhibitors of TIM10 yeast strain | actives 1.4% (n = 330,000) | inhibition, % at 10 µM | S. cerevisiae TIM10 strain growth, BacTiter-Glo luminescence, 24 h;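 active = inhibition of 40% or more at the single tested concentration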;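 also: wild-type TIM10 isogenic control strain grown at permissive 25 °C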
# Mot1-301 SUMO – inhibitors of SUMOylation pathway: yeast Mot1-301 growth rescue | S. cerevisiae Mot1-301 growth rescue, ATP luminescence, 38.5C; percent above DMSO median, 100 means doubled | growth rescue, % at 18.8 µM | actives 1% (n = 320,000);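 active = every valid replicate shows activation above 250% relative to neutral control wells; inactive = the rest, any valid replicate at or below 250%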;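 also: OY570 slx delta 5 strain wells were the positive control but not used for scaling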
# tim23-1 inh – tim23-1 yeast growth inhibition; inhibition, % at 20 µM; actives 1.3% (n = 330,000); S. cerevisiae tim23-1 growth, BacTiter-Glo luminescence, 24 h;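 active = growth inhibition of the mutant yeast at or above 50%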;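 also: temperature-sensitive mutant grown at 25 °C; plate controls were DMSO-treated mutant yeast for no effect and medium wells lacking yeast for full effect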
# PfHsp90 set2 – inhibits growth of yeast expressing Plasmodium falciparum Hsp90. S. cerevisiae expressing PfHsp90, BacTiter-Glo ATP, 48 h; yeast lacking PDR1 and PDR3 efflux regulators. inhibition, % at 9.4 µM. actives 0.32% (n = 310,000). AID 504621;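 active = every replicate shows inhibition above about 80%, whatever the replicate mean, limit read from the data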;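 also: 0% = DMSO neutral controls and 100% = 20 µM radicicol positive controls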
# tim10-1 confirm – tim10-1 yeast growth inhibition, confirmed. shares compounds with tim10-1 inh. S. cerevisiae tim10-1 ts strain growth, BacTiter-Glo, 24 h. inhibition, % at 20 µM. actives 56% (n = 7,400);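 active = inhibition of yeast growth at or above a set limit in either of two repeat tests at 20 µM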;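 also: tim10-1 mutant grown at permissive 25 °C to find synthetic lethal compounds; 0% = DMSO yeast wells and 100% = medium wells without yeast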
# tim10 confirm – TIM10 yeast growth inhibition, confirmed; shares compounds with TIM10 inh; S. cerevisiae tim10 strain growth, BacTiter-Glo luminescence, 24 h; inhibition, % at 10 µM; actives 63% (n = 4,600);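 active = inhibition of yeast growth at or above a set limit in either of two replicates at 10 µM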;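 also: this counterscreen used the strain with wild-type TIM10; 0% = yeast with DMSO and 100% = medium wells lacking yeast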
# tim23-1 confirm – confirmation of tim23-1 mutant yeast growth inhibitors | S. cerevisiae tim23-1 growth, BacTiter-Glo luminescence, 24 h | inhibition, % at 20 µM | shares compounds with tim23-1 inh | actives 83% (n = 4,400);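 active = inhibition above about 39% in either of two replicate wells at 20 µM, limit read from the data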;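 also: temperature-sensitive tim23-1 mutant grown at 25 °C; 0% = DMSO wells with yeast and 100% = medium wells without yeast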
# The depositor's hits bear a star; nt = no result given. A selection: hits, their analogues and other compounds. The true share with any hit is near 4.4%.
SMILES,tim10-1 inh,TIM10 inh,Mot1-301 SUMO,tim23-1 inh,PfHsp90 set2,tim10-1 confirm,tim10 confirm,tim23-1 confirm
O=C(NC1CCCC1)c1ccc(Cl)s1,-16,-11,0,6,1,nt,nt,nt
CCOc1ccc(C(=O)NCC(=O)OCc2cc(C(C)=O)ccc2OC)cc1,5,6,-10,14,11,nt,nt,nt
S=c1[nH]nc(-c2ccc(Cl)cc2Cl)n1-c1ccccc1,14,7,-13,22,-11,nt,nt,nt
[O-]/C(=C(\C(=S)Nc1cccc2ccccc12)[n+]1cccc(CO)c1)c1ccc(Cl)s1,nt,nt,nt,nt,-55,nt,nt,nt
COc1ccc(C(=O)c2c(C(F)(F)F)oc3c2C(=O)c2ccccc2C3=O)cc1OC,52*,38,-17,67*,-23,40*,nt,68*
O=C(Nc1ccc(Br)c(C(F)(F)F)c1)c1ccccc1,58*,68*,-4,73*,-14,50*,3,78*
Cc1ccc(N2C(=O)c3cccc4c([N+](=O)[O-])ccc(c34)C2=O)c2cccnc12,9,-22,8,6,-34,nt,nt,nt
CC(C)C(=O)Nc1ccc(C(=O)N/N=C/c2cc(Br)cc(Br)c2O)cc1,13,8,35,-4,6,nt,nt,nt
COc1ccc(C)cc1N(C(=O)c1ccc(C#N)cc1)C1=NC(C)(C)CS1,40,5,-10,11,34,-3,nt,nt
COc1ccc(OC)c(CNC(=O)C2CCC(=O)N(CCCN3CCCC3=O)C2)c1 (stereo unspecified),-19,-4,91,3,20,nt,nt,nt
C=C(C)Cn1c(CCn2c3ccccc3c3ccccc32)n[nH]c1=S,27,24,-2,29,-2,nt,nt,nt
FC(F)(F)c1cccc(Oc2nc(-c3ccccc3)nnc2C(F)(F)F)c1,54*,46*,-10,55*,nt,48*,38*,46*
COc1ccc(-c2cc(C(=O)N(C)Cc3cccc(OC)c3OC)c3ccccc3n2)cc1OC,53*,50*,2,70*,-4,64*,50*,94*
CC(C)CCNC(=O)COC(=O)/C=C/c1ccc2ccccc2n1,49*,45*,-11,48,-18,42*,41*,nt
CCC(CC)NC(=O)C1CCN(c2ccc(S(=O)(=O)N3CCOCC3)cc2[N+](=O)[O-])CC1,-17,4,-15,-6,-10,nt,nt,nt
NC(=O)C1C2CCC(C2)C1C(N)=O (stereo unspecified),nt,nt,nt,nt,-11,nt,nt,nt
CCCCCCNS(=O)(=O)c1ccc(Cl)s1,43*,-1,35,56*,nt,26,nt,47*
CCN1CCN(CCNC(=O)c2ccc(CS(=O)c3ccc(Cl)cc3)o2)CC1 (stereo unspecified),13,-2,-8,11,0,nt,nt,nt
O=C(CN1CCN(S(=O)(=O)c2ccc(Br)cc2)CC1)c1ccc(O)c(O)c1,5,-7,4,-4,8,nt,nt,nt
Cn1c(SCC(=O)O)nnc1-c1cccc(NC(=O)c2cccc3ccccc23)c1,-6,-16,-11,15,-23,nt,nt,nt
O=C1NN=C(c2ccccc2)CC1c1ccc(Cl)cc1Cl (stereo unspecified),50*,42*,12,49,-11,38*,57*,nt
COc1ccccc1-n1c2nc3ccccc3nc2c2c(=O)n(-c3cc(C)cc(C)c3)cnc21,26,25,4,33,-7,nt,nt,nt
O=Nc1c(-c2ccccc2)cc2ccccn12,50*,49*,-6,66*,-41,43*,29*,63*
N/C(Cc1ccc([N+](=O)[O-])cc1)=N\OC(=O)c1ccc2ccccc2c1,54*,90*,5,81*,15,47*,89*,92*
CCCCNC(=O)c1sc2ncnc(N3CCc4ccccc4C3)c2c1C,48*,43*,-4,55*,nt,35*,36*,51*
SMILES,tim10-1 inh,TIM10 inh,Mot1-301 SUMO,tim23-1 inh,PfHsp90 set2,tim10-1 confirm,tim10 confirm,tim23-1 confirm
CN(C)S(=O)(=O)N1CCC(Oc2ccc(C(=O)NC3CCOC(C)(C)C3)cc2)CC1 (stereo unspecified),-15,-6,1,7,15,nt,nt,nt
COC(=O)[C@H](Cc1ccc(O)cc1)NC(=O)Cn1cnc2c(OCc3ccccc3)ncnc21,6,12,nt,15,0,nt,nt,nt
CCC(NC(=O)CNC(=O)c1ccc2c(c1)OCO2)c1ccc(Br)cc1 (stereo unspecified),-9,-23,nt,4,nt,nt,nt,nt
Cc1ccccc1OCC(=O)NC(=S)Nc1cccc2cc(O)ccc12,57*,25,284,63*,-12,55*,nt,49*
CCN1c2ccccc2NC2C1C(C(C)=O)C(=O)N2c1ccc(Cl)cc1 (stereo unspecified),62*,52*,-13,69*,-5,53*,39*,50*
COc1ccccc1CNC(=O)/C(C#N)=C/c1ccc(OC)c(OC)c1OC,46*,24,82,53*,13,45*,nt,-23
CCN(CC(=O)Nc1c(F)cccc1F)C(=O)/C=C/c1ccc2c(c1)OCO2,26,0,8,16,-10,nt,nt,nt
Clc1ccc(-c2cnnc(-c3ccccn3)n2)cc1,17,-21,9,18,29,nt,nt,nt
CCOc1ccc(NCc2nnc(SCc3ccc(Cl)cc3)n2-c2ccccc2)cc1,46*,47*,-21,52*,7,42*,-24,56*
Cc1ccc(C(=O)/C=C/c2cn(CN3CCN(C)CC3)c3ccccc23)cc1,52*,60*,-26,56*,-11,38*,55*,-93
O=[N+]([O-])c1ccc(/C=N\NS(=O)(=O)c2ccc(F)cc2)o1,19,15,-9,35,-2,nt,nt,nt
C/C(=N/Nc1nc(-c2ccccc2)cc(-c2ccc(F)cc2)n1)c1cccc(N)c1,46*,52*,-15,55*,-25,44*,0,53*
Cc1ccccc1C(=O)Nc1sc(C)c(C)c1C(=O)c1ccccc1,14,-9,4,-10,-26,nt,nt,nt
Cc1nc(SCc2nc3ccc(Cl)cc3[nH]2)c2oc3ccccc3c2n1,21,-1,-10,45,4,nt,nt,nt
COc1ccc(CCN(C)C(=O)CN2C(=O)c3ccccc3S2(=O)=O)cc1OC,20,0,-26,10,-15,nt,nt,nt
Cc1cccc(NC(=O)CCNC(=O)c2ccc(Br)cc2)c1C,nt,nt,25,nt,7,nt,nt,nt
COc1ccc(Nc2cc(C)c3cc([N+](=O)[O-])ccc3n2)cc1,53*,37,-19,51*,-1,53*,nt,67*
